This passage reports composite z-score results from PubChem BioAssay.

For one test, the target named is Carbonic anhydrase 2 (Homo sapiens) (UniProt P00918). Kind of test: compounds binding carbonic anhydrase 2 – biochemical, small-molecule microarray, Alexa647-labelled CAII, profiling panel (AID 1122). To be noted: CAII-A647 binding fluorescence, higher = more signal.
`O=C(N1CCOCC1)[C@@]1(Cc2ccccc2)COC(c2ccc(OCCCO)cc2)=N1` gave a composite z-score of 0.769.

`C=CCC(OC(C)=O)[C@@H]1[C@@H](N(Cc2ccc(-c3cccc(C(F)(F)F)c3)o2)C(=O)c2ccc(-c3ccccc3)cc2)c2cc(OCCCO)ccc2N1C(=O)c1ccc2ccccc2c1` (stereo not given in full) gave a composite z-score of 0.323.

Consider `[N-]=[N+]=NCc1ccccc1[C@@H]1OC(c2ccc(OCCCO)cc2)=N[C@]1(Cc1ccccc1N=[N+]=[N-])C(=O)NCC(O)CO` (stereo not given in full), for which the composite z-score was 0.614.

With `CCCNC(=O)[C@@]1(c2ccc([N+](=O)[O-])cc2)CC(=O)N(C(C)C)[C@@H]1c1ccc(CO)cc1`, the composite z-score worked out at 0.801.

Regarding `CC(C)N1C(=O)C[C@@](C(=O)NCCN2CCOCC2)(c2ccc([N+](=O)[O-])cc2)[C@H]1c1ccc(CO)cc1`, the composite z-score was found to be 0.642.

As to `CCCC[C@H]1OB(O)C[C@H]2C1=C(COc1ccccc1)C[C@H]1C(=O)C=CC(=O)[C@H]12`, the composite z-score is -0.173.

In turn, `CC(C)[Si](C#CCCc1ccccc1)(O[C@H](c1ccccc1)c1cn(Cc2ccccc2)nn1)C(C)C` gave a composite z-score of 0.204.

Tested on in the next test: not listed separately
Kind of test: COS7 lysate on small-molecule microarray, probe aHis, 635 nm (AID 1123).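 Note: z-score combines 667nm fluorescence intensity with signal-to-noise per printed compound spot.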 The note with it: COS7 cell lysate, fluorescence, higher = more signal.
The compound `C[C@@H]1ON(c2ccccc2)[C@H](c2ccccc2)[C@H]1C(=O)O` gave a composite z-score of -0.0056.

Take `C[C@]1(C(=O)O)c2ccccc2C(=O)N(Cc2cc(F)cc(C(F)(F)F)c2)[C@H]1c1ccc(CO)cc1`: the composite z-score is 1.6.

In turn, `COCCOC(=O)N1C(=O)[C@@]2(c3cc(C#CCCO)ccc31)[C@H](c1ccccc1OCCO)N1[C@H](c3ccccc3)[C@H](c3ccccc3)OC(=O)[C@H]1[C@@H]2C(N)=O` had a composite z-score of 1.89.

In turn, `O=C1[C@H]2C=C(I)[C@H](C[C@@H]2OCCCCCCO)[C@@]12CO2` registered a composite z-score of -0.298.

In turn, `C=CCOC(=O)[C@@H]1[C@H]2C(=O)O[C@H](c3ccccc3)[C@H](c3ccccc3)N2[C@H](c2ccc(OCCOC(=O)[C@H]3C[C@H]4C(=O)N[C@@H](CCCCN(C)C)C(=O)N4[C@H]3c3ccc(O)cc3)cc2)[C@@]12C(=O)Nc1ccc(I)cc12` had a composite z-score of 1.95.

Turning to `O=C(NCc1ccccc1)[C@@H]1c2ccccc2C(=O)N(Cc2cc(C(F)(F)F)cc(C(F)(F)F)c2)[C@H]1c1ccc(CO)cc1`, the composite z-score was found to be 1.55.

Compound `CCCC[C@H]1C[C@@H]1[C@@H]1N(C(C)=O)[C@H](c2cccc(OC)c2)CC12CC2` returned a composite z-score of 0.808.

As to `CCOC(=O)C1=CCC(c2cc3ccccc3[nH]2)N(CCN2CC(C(=O)OCC)=CCC2c2cc3ccccc3[nH]2)C1` (stereo not given), the composite z-score came out at 4.05.

In the case of `C=C(CCCC)/C(=C/C[C@H](OC(C)=O)c1cccc(OCCO)c1)c1cnc2ccccc2c1`, the composite z-score is -0.66.

`CCCN1C(=O)[C@@]2(c3ccc([N+](=O)[O-])cc3)CC(=O)N(CC34CC5CC(CC(C5)C3)C4)[C@@H]2c2ccc(CO)cc21` had a composite z-score of 0.634.

In the case of `COc1ccc(C(O)C2C=CC3C(=O)N(c4ccccc4)C(=O)C3N2Nc2ccc(C#N)cc2)cc1OCc1ccccc1` (stereo not given), the composite z-score is 2.01.

The compound `CC(C)NC(=O)[C@@]1(c2ccc([N+](=O)[O-])cc2)CC(=O)N(CC23CC4CC(CC(C4)C2)C3)[C@@H]1c1ccc(CO)cc1` showed a composite z-score of 2.79.

In turn, `CC1=C([C@H](O)CCc2ccccc2)[C@H](CO)n2c(=O)n(-c3ccccc3)c(=O)n2C1` showed a composite z-score of -0.35.

`O=C(NC1CC1)[C@@H]1c2ccccc2C(=O)N(Cc2cc(C(F)(F)F)cc(C(F)(F)F)c2)[C@H]1c1ccc(CO)cc1` yielded a composite z-score of 1.29.

As for `COC(=O)[C@@]1(Cc2ccccc2)N=C(c2ccc(OCCCO)cc2)O[C@H]1c1ccccc1CN=[N+]=[N-]`, the composite z-score worked out at 2.02.

Compound `O=C1c2ccccc2[C@@]2(Cc3ccccc3N(Cc3ccccc3)C2=O)[C@H](c2ccc(CO)cc2)N1Cc1ccccc1Cl` registered a composite z-score of -0.222.

`CC(C)C[C@H]1NC(=O)C([C@@H](C)OCc2ccccc2)NC(=O)[C@@]23C(=O)N[C@@H](Cc4ccccc4)C2[C@H](C)[C@@]2(C)O[C@H]2C3/C=C/C/C=C\CNC1=O` (stereo not given in full): the composite z-score came out at 1.51.

For the compound `CC(C)=CCCC(C)=CC(O)C1C=CC2C(=O)NC(=O)C2N1Nc1ccc(Cl)cc1Cl` (stereo not given), the composite z-score was 1.49.

The compound `CCCCC(=C=CC[C@H](O)c1ccc(CO)o1)CCO` showed a composite z-score of 0.143.

With `CCOC(=O)C1=CC[C@@H](c2ccccc2)N(S(=O)(=O)c2ccc(C)cc2)[C@H]1c1ccccc1I`, the composite z-score amounted to 0.842.

Regarding `[N-]=[N+]=Nc1ccccc1[C@@H]1OC(c2ccc(OCCCO)cc2)=N[C@]1(CCS(=O)(=O)c1ccccc1)C(=O)NCC(O)CO` (stereo not given in full), the composite z-score came out at 2.5.

`N#Cc1ccc(NN2C(C(O)C3CC=CCC3)C=CC3C(=O)N(c4ccccc4)C(=O)C32)cc1` (stereo not given) displayed a composite z-score of 3.13.

Compound `CC(C)C[C@@H]1NC(=O)[C@@]23C(=O)N[C@@H](Cc4ccccc4)C2[C@H](C)[C@@]2(C)O[C@H]2C3/C=C/C/C=C\CNC(=O)CNC1=O` (stereo not given in full) displayed a composite z-score of 0.283.
